Results: PubChem BioAssay AID1240 (Sanford-Burnham Center for Chemical Genomics, 2008)
Among all 50,000 compounds or so, about 800 (1.6%) showed an effect of 50% or more. This excerpt belongs to a sample that is enriched for strong results.

Each compound was assayed against Bcl-2-like protein 10 (Homo sapiens) (UniProt Q9HD36) (assay: Phenotype converters, Bcl-B/TR3 peptide binding displacement, primary biochemical FP (AID 1240;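 also: 0% = Bcl-B with tracer peptide and DMSO and 100% = tracer peptide lacking Bcl-B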)). Conditions: GST-Bcl-B / FITC-TR3 peptide fluorescence polarization; stronger effect = higher value; compound at 3.75 mg/L.
Sequence of Bcl-2-like protein 10 (Homo sapiens) (Q9HD36 whole entry, looked up): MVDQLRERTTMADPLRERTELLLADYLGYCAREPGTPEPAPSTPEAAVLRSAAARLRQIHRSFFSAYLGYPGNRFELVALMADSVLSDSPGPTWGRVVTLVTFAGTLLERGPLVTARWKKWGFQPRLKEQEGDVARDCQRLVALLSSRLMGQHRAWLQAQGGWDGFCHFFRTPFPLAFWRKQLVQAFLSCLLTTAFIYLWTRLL
In the case of `O=C(COc1ccccc1[N+](=O)[O-])Nc1ccc2oc(-c3ccccc3F)nc2c1`, the displacement was 2.9%. `Cc1ccc2nsnc2c1NC(=O)c1ccc(-c2cccc(Cl)c2)o1` was tested, and the displacement was 1.4%. Compound `Cc1ccc(-c2nc(-c3cccnc3)no2)cc1[N+](=O)[O-]` has a displacement of 21.4%. Work on `CN1C(=O)/C(=C\c2ccc(OCCOc3ccc([N+](=O)[O-])cc3)cc2)SC1=S` yielded a displacement of -0.4%. `N#Cc1ccccc1NC(=O)c1ccc(-c2ccccc2)cc1` gave a displacement of 12.6%. Work on `CCOc1ccc(-c2c(C#N)c(N)nc3sc(C#N)c(N)c23)cc1` yielded a displacement of -1.4%. `CCCCOc1ccc(C=C2C(=O)N(C)C(=O)N(C)C2=O)cc1` gave a displacement of 8.8%. Compound `COc1cc(OC)c(NC(=O)c2ccccc2C)cc1Cl` has a displacement of -12%. For `Cc1ccc(-c2nc3ncccc3o2)cc1NC(=O)/C=C/c1ccco1`, the displacement was 116%. With `Cc1ccc(S(=O)(=O)Oc2ccc(/C=C3\SC(=S)NC3=O)cc2)cc1` the displacement was -32.2%. `Cc1ccnc(NC(=O)COc2ccc(Cl)c(C)c2)c1` gave a displacement of 1.5%. For `CCOc1ccc(/C=C2\SC(=O)N(c3ccccc3)C2=O)cc1`, the displacement was -1.9%. Compound `O=c1[nH]c(=O)n(-c2cccc(Cl)c2)c(O)c1C=NCCCn1ccnc1` has a displacement of 142%. With `N/C(=N\OC(=O)c1ccc(Cl)c([N+](=O)[O-])c1)c1ccccc1Cl` the displacement was 1.1%. `COc1ccc(/C=N/NC(=O)COc2ccccc2Br)cc1` gave a displacement of 2.6%. `CCc1ccc(/C=C2/C(=O)NC(=O)N2C(C)=O)cc1` showed a displacement of 13.8%. In the case of `COc1ccccc1CNC(=O)C/C(C)=N/NC(=O)C(=O)NC(C)C`, the displacement was -14.6%. Work on `O=C(c1ccc(F)cc1)N1CCN(c2cccc(Cl)c2)CC1` yielded a displacement of 2.4%. Work on `O=c1oc2cc(OCc3ccc(F)cc3)ccc2cc1-c1nc2ccccc2s1` yielded a displacement of 52.5%. For `CN1/C(=C\C=N\Nc2ccc([N+](=O)[O-])cc2)C(C)(C)c2ccccc21`, the displacement was -4.6%. `Cc1ccc(C=C2C(=O)NC(=O)N(c3cccc(Cl)c3)C2=O)s1` gave a displacement of 87.1%. With `COc1ccccc1C(=O)N1CCN(Cc2ccccc2[N+](=O)[O-])CC1` the displacement was 1.5%. For `CCNC(=O)C(=O)Nc1ccc(OCC)cc1`, the displacement was 7.5%. For `COc1ccc(C2Nc3ccccc3C(=O)N2Cc2ccco2)cc1COc1c(C)cccc1C` (centres undefined), the displacement was -10.4%. In the case of `COc1ccc(C/C(N)=N/OC(=O)c2cccs2)cc1`, the displacement was 8.1%. `COc1ccc2nc(Nc3nc(C)cc(-c4ccccc4)n3)nc(C)c2c1` showed a displacement of -14.2%. Compound `O=C1C2C(c3ccccc3)C=CC(c3ccccc3)C2C(=O)N1Cc1ccc(F)cc1` (centres undefined) has a displacement of -7.7%. Work on `COC(=O)CN1C(=O)/C(=C/c2ccc(OCc3ccccc3Cl)c(OC)c2)SC1=S` yielded a displacement of 10.3%. `CCOC(=O)C1=C(O)/C(=C/c2ccc(F)cc2)SC1=Nc1ccccc1` showed a displacement of -10.3%. Compound `S=C1NCCOCCOCCOCCNC(=S)N2CCOCCOCCN1CCOCC2` has a displacement of 14.7%. `O=C(Nc1ccc(Cl)c(Cl)c1)C(c1ccccc1)c1ccccc1` gave a displacement of 15.4%. With `O=C1/C(=C/c2cn(-c3ccccc3)nc2-c2cccs2)SC(=S)N1Cc1ccccc1` the displacement was 115%. `CCOc1cc(/C=C2\SC(=S)N(CCOC)C2=O)ccc1O` showed a displacement of 89.2%. With `O=C(CCN1C(=O)/C(=C/c2cccs2)SC1=S)Nc1ccccn1` the displacement was 126%. For `Cc1ccc(/C=C(\C#N)c2nc(-c3ccc(C)c(C)c3)cs2)o1`, the displacement was -25.1%. `CN1CCN(Cc2c(O)ccc3cc(-c4ccccn4)c(=O)oc23)CC1` showed a displacement of 25.9%. Compound `CN1CCN(Cc2c(O)ccc3c(=O)c(-c4ccccc4)coc23)CC1` has a displacement of -1.7%. In the case of `CN(C)/C=C1\N=C(c2cccc(Br)c2)OC1=O`, the displacement was 0.8%. In the case of `COc1ccccc1OCCn1cc(/C=C2/C(=O)NC(=O)N(c3ccccc3)C2=O)c2ccccc21`, the displacement was 1.6%. `O=C1ON=C(c2ccc(Cl)cc2)/C1=C/c1ccc(O)cc1` showed a displacement of 4.4%. In the case of `COC(=O)c1ccc(-c2ccc(/C=C3/SC(=S)N(c4ccccc4)C3=O)o2)cc1`, the displacement was 12.6%. `Cc1ccc2c(c1)C1C=CCC1C(C(=O)O)N2` (centres undefined) was tested, and the displacement was 142%. With `N#C/C(=C/c1ccc(C#N)cc1)C(=O)Nc1cccc(Br)c1` the displacement was -8.5%. `CCOc1ccc(N2C(=O)S/C(=C\c3ccc(C)cc3)C2=O)cc1` gave a displacement of -5.8%. With `Cc1ccc(S(=O)(=O)N2CCN(C(=O)COc3ccc(Cl)cc3)CC2)cc1` the displacement was -15.1%. `O=C1S/C(=C\c2ccc(Br)o2)C(=O)N1c1ccc(Cl)cc1` showed a displacement of 88.9%. With `COc1ccc(/C=C2\N=C(c3cccc(OC)c3)OC2=O)cc1` the displacement was -1.7%. `CCCC1=NN2C(=N)/C(=C/c3ccc(-c4ccc(C(=O)OCC)cc4)o3)C(=O)N=C2S1` showed a displacement of 164%. Compound `Cc1ccc(S(=O)(=O)NCCSCc2ccccc2Cl)cc1[N+](=O)[O-]` has a displacement of -8.5%. For `O=C1NC(=Nc2ccc(Br)cc2)S/C1=C\c1ccc(O)cc1`, the displacement was 10%. Compound `COc1ccc(-n2nnnc2C(Cl)(Cl)c2nnnn2-c2ccc(OC)cc2)cc1` has a displacement of 5.8%. `O=C(c1cccc2ccccc12)N1CCN(c2nc3ccc([N+](=O)[O-])cc3s2)CC1` gave a displacement of 28.9%. `CCc1ccc2oc(-c3cccc(NC(=O)c4ccc5c(c4)OCCO5)c3)nc2c1` gave a displacement of 0.9%. `Cc1cc([N+](=O)[O-])ccc1NCc1cccc(C(F)(F)F)c1` showed a displacement of 2.6%. In the case of `O=C1c2[nH]nc(-c3ccccc3)c2C(c2ccccc2F)N1c1ccccc1` (centres undefined), the displacement was -3.9%. With `O=C(N1CCOCC1)n1nnc2ccccc21` the displacement was 13.2%. In the case of `O=c1c2ccccc2nc(/C=C\c2ccccc2O)n1-c1cccc2ccccc12`, the displacement was -6.6%. `COc1ccc(C=C2C(=O)c3ccccc3C2=O)c(O)c1` gave a displacement of 18.4%. Compound `Cc1cc(N[C@@H]2O[C@@H](C)[C@H](O)[C@@H](O)[C@H]2O)c([N+](=O)[O-])cc1C` has a displacement of 6.5%. `COc1ccccc1-n1c(SCC(=O)c2ccccc2)nc2ccccc2c1=O` showed a displacement of -4.7%. `CCOC(=O)C1=C(C)N=c2s/c(=C\c3ccco3)c(=O)n2C1c1ccccc1` (centres undefined) showed a displacement of 16.5%. In the case of `CCC1=NN2C(=N)/C(=C/c3ccc(-c4ccc(F)c(Cl)c4)o3)C(=O)N=C2S1`, the displacement was -0.2%. Compound `Cc1ccc(-c2noc(COc3ccc4ccccc4c3)n2)cc1` has a displacement of 11%. `O=[N+]([O-])c1ccccc1-c1ccc(/C=N/n2cnnc2)o1` showed a displacement of 8.8%. In the case of `Cc1ccccc1OCC(=O)N1N=C(c2ccc(F)cc2)CC1(O)C(F)(F)F` (centres undefined), the displacement was -4.5%. In the case of `COc1ccc([N+](=O)[O-])cc1NCc1cccnc1`, the displacement was 3.1%. With `CC1=C(C(=O)OC(C)C)C(c2ccc(F)cc2)NC(=O)N1` (centres undefined) the displacement was 6.9%. Compound `O=c1[nH]c(-c2ccc(-c3ccc(F)cc3)o2)nc2sc3c(c12)CCCC3` has a displacement of -13.3%. In the case of `N#C/C(=C\c1ccc(-c2ccc(Cl)cc2)o1)c1ccccc1`, the displacement was 130%.
